Values joined by “and” are separate entries in the source; they are usually repeats but may differ in a detail not shown here. Equal entries are not always repeated. This is part of a sample that, as a whole, favours compounds with a hit. Of some 83,000 tested, about 20% had one in any assay.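 Single-dose data. Exposure time 48 hours. Values below 10 considered active.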 Active and inactive are the calls of the source.
Test system: HCC-2998 colon
Assay: NCI-60 one-dose screen, 48 h (100 = growth as untreated, 0 = no growth, -100 = all killed)
Details: 10 µM unless noted

| SMILES | growth |
| --- | --- |
| CN(C)C(=O)c1cc2cnc(Nc3ccc(-c4csc5c(=S)cc(N6CCOCC6)oc45)cc3)nc2n1C1CCCC1 | 8.51% (active) |
| CN1CCN(c2ccc(/C=C/C(=O)c3ccc(O)cc3)cc2)CC1 | 102% (inactive) |
| CCCCC(NC(=O)CN1C(=O)/C(=C/C(C)=C/c2ccccc2)SC1=S)C(=O)O (stereo not given) | 110% (inactive) |
| CC1(Cc2ccccc2)CC2=C(C(=O)O1)C(c1ccccc1)NC(=O)N2 (stereo not given) | 94.9% (inactive) |
| CCCCn1c(C(=O)c2c[nH]c3ccccc23)n[nH]c1=S | 101% (inactive) |
| COc1ccc(/C=C2\COc3ccc(O)c(O)c3C2=O)c(OC)c1OC | 65.6% (inactive) |
| C=C(CN1CC=CCC1)[C@@H]1CC[C@]2(COC(C)=O)CC[C@]3(C)[C@H](CC[C@@H]4[C@@]5(C)CC[C@H](O)C(C)(C)[C@@H]5CC[C@]43C)[C@@H]12 | 112% (inactive) |
| O=[N+]([O-])c1ccc(S(=O)Cc2ccccc2)c([N+](=O)[O-])c1 (stereo not given) | 97.2% (inactive) and 97.5% (inactive) |
| O=C(Cn1cc(CN2CCN(c3ccnc4cc(Cl)ccc34)CC2)nn1)Nc1cccc([N+](=O)[O-])c1 | 106% (inactive) |
| Nc1n[nH]c2cccc(C#Cc3cccc(NC(=O)c4ccc(N5CCOCC5)c(C(F)(F)F)c4)c3)c12 | 6.77% (active) |
| CONC1=Nc2cc(NC(N)=NCc3ccccc3)c(N(C)C3CCCCC3)cc2OC1 | 22.1% (inactive) |
| Cc1ccc(NC(=O)c2ccc(CN3CCN(C)CC3)cc2)cc1Nc1nccc(-c2cccnc2)n1 | 122% (inactive) and 96.8% (inactive) |
| Fc1ccc(NC(c2ccc(F)cc2)C2CCN(CCCCc3ccccc3)CC2)cc1 (stereo not given) | 16.3% (inactive) |
| COc1ccc2c(O)c(/C=C3\N=Nc4nc(C)ccc43)oc2c1CC1CCNCC1 | 78.1% (inactive) |
| COc1ccc(C(=O)N/N=C/c2ccc(O)cc2O)cc1Nc1ccnc(C(F)(F)F)c1 | 40.9% (inactive) |
| COc1cc(-c2[nH]ncc2Nc2ccc(Cl)cc2)cc(OC)c1OC | 83.4% (inactive) |
| Nc1ccc(S(=O)(=O)c2ccc(N)cc2)cc1 | 98% (inactive) and 108% (inactive) |
| C/C(=C(\c1ccc(OCCN2CCOCC2)cc1)c1ccc(OC(=O)C2CCCCC2)cc1)c1ccc(Cl)cc1 | 94.2% (inactive) |

| SMILES | growth |
| --- | --- |
| CCN(CC)CCOc1ccc(/C(=C(\Cl)c2ccccc2)c2ccccc2)cc1 | 35.7% (inactive) and 98.3% (inactive) |
| CSc1nnc(-c2cc3c([nH]c4ccccc43)c(-c3cccc(O)c3)n2)n1-c1ccc(C)cc1 | 54.2% (inactive) |
| COc1ccc(/C(C)=C(\c2ccc(OCCN3CCCCCC3)cc2)c2ccc(OC(=O)C3CCCCC3)cc2)cc1 | -79% (active) |
| N=C1/C(=C2\NC3C=CC=CC3S2)C(c2ccc(Cl)cc2)C2C(=O)N(c3ccccc3)C(=S)N12 (stereo not given) | 99.1% (inactive) |
| Nc1nc(Nc2cccnc2)sc1C(=O)c1ccccc1F | 69.5% (inactive) |
| COCCOc1cc2ncnc(N3CCN(S(=O)(=O)c4ccccc4Cl)CC3)c2cc1OCCOC | 79.6% (inactive) |
| O=C1/C(=C/c2ccc(F)c(F)c2)CN(C(=O)C(Cl)Cl)C/C1=C\c1ccc(F)c(F)c1 | -83.4% (active) |
| O=C([C@H]1C[C@H]1c1ccc(S(F)(F)(F)(F)F)cc1)N1CCN(c2cc(Cl)ccc2C(F)(F)F)CC1 | 96.9% (inactive) |
| O=C(NNc1ccccc1)c1ncc[nH]1 | 60.6% (inactive) |
| COc1cccc(C2C(C#N)=C(N)Oc3cc(OCCCCCC[P+](c4ccccc4)(c4ccccc4)c4ccccc4)ccc32)c1 (stereo not given) | -68.6% (active) |
| CCOC(=O)N(O)c1ccc(/C=C/c2ccccc2)cc1 | 59.3% (inactive) and 66.4% (inactive) |
| CN(C)CCN1C(=O)c2c(c3c4ccccc4n4c3c3c2c2ccccc2n3C2CC(O)C(O)C4(C)O2)C1=O (stereo not given) | 26.4% (inactive) |
| O=C(CCCOc1ccc(Br)cc1)Nc1ncc(Cc2ccc(F)cc2)s1 | 73.9% (inactive) |
| COc1cc(NC2CCCCC2O)c2nc(-c3ccc(Cl)cc3)ccc2c1 (stereo not given) | 91.8% (inactive) and 93% (inactive) |
| O=C(O)C1C2CCC1C(O)C2 (stereo not given) | 99.9% (inactive) and 101% (inactive) |
| C=C1CC[C@@H]2[C@](C)(COC(C)=O)[C@H](OC(C)=O)CC[C@@]2(C)[C@@H]1CC(Nc1ccc(S(=O)(=O)Nc2nccs2)cc1)C1=CCOC1=O (stereo not given in full) | 54.2% (inactive) |
| Nc1nc(Nc2ccc(F)cc2)nn1C(=O)c1cc(Cl)ccc1Cl | 86.3% (inactive) |

From PubChem BioAssay (NCI)
